# Source: PubChem BioAssay (NCI)
# The panel holds about 83,000 compounds, 20% with a hit somewhere; the sample as a whole holds those more often.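 The test compound was applied at a single concentration to cells in 96-well plates for 48 hours, and percent growth was recorded.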 Active and inactive are the calls of the source. The calls were made as follows: active = growth percent below 10; inactive = the rest.
# Test system: SK-MEL-5 melanoma
# Test: NCI-60 one-dose screen, 48 h (100 = growth as untreated, 0 = no growth, -100 = all killed)
# Settings: 10 µM unless noted
row,Structure (SMILES),growth
1,CC1=C(CNO)C2=C(C)C3(CC3)[C@@](C)(O)C(=O)C2=C1,-67.4% (active)
2,COc1ccc(O)c(CNC(=O)CN2CCCC2=O)c1,107% (inactive)
3,CN1CCCCC1C(C)(O)c1ccccc1 (centres undefined),104% (inactive)
4,COC(=O)CC[C@H](Cc1ccccc1)NC(=O)c1csc([C@@H](C[C@H](C(C)C)N(C)C(=O)[C@@H](NC(=O)[C@H]2CCCCN2C)C(C)C)OC(C)=O)n1,-13.4% (active)
5,COc1ccc(N(CC(=O)NCCC[Te]c2ccccc2)C(=O)CNC(=O)OC(C)(C)C)cc1,41.4% (inactive)
6,COC(=O)[C@@H](C)C[C@H](Cc1ccccc1)NC(=O)c1csc([C@@H](C[C@H](C(C)C)N(C)C(=O)[C@@H](NC(=O)[C@H]2CCCCN2C)C(C)C)OC(C)=O)n1,-50.2% (active)
7,COC1OC(CO)C(O)C(O)[CH]1[Hg][O]C(C)=O (centres undefined),86.2% (inactive)
8,CC12CC=CCC1CCC1C2CCC2(C)C(c3ccc(=O)oc3)CCC12O (centres undefined),-47.5% (active)
9,O=C1C2CC=CCC2C(=O)N1SC(Cl)(Cl)Cl (centres undefined),94.1% (inactive)
10,CCOC(=O)[C@@H](C)C[C@H](Cc1ccccc1)NC(=O)c1nc([C@@H](C[C@H](C(C)C)N(C)C(=O)[C@@H](NC(=O)[C@H]2CCCCN2C)C(C)C)OC(C)=O)sc1CCOCc1ccccc1,-39.7% (active)
11,COP(=S)(N1CC1)N1CC1,104% (inactive)
12,COC(=O)[C@@H](C)C[C@H](Cc1ccccc1)NC(=O)c1nc([C@@H](C[C@H](C(C)C)N(C)C(=O)[C@@H](NC(=O)[C@H]2CCCCN2C)C(C)C)OC(C)=O)sc1C(C)C,-57.3% (active)
13,COC(=O)[C@@]1(O)C[C@H]2O[C@]1(C)n1c3ccccc3c3c4c(c5c6ccccc6n2c5c31)C(=O)NC4,-89.4% (active)
14,N/C(=N\N=C\c1ccc(-c2ccccc2)cc1)N[N+](=O)[O-],19.8% (inactive)
15,COc1ccc([As]=[As]c2ccc(OC)c(NCS(=O)(=O)O)c2)cc1NCS(=O)(=O)O (centres undefined),1.61% (active)
16,C1CCC([PH+](C2CCCCC2)C2CCCCC2[PH+](C2CCCCC2)C2CCCCC2)CC1.O=C(C1[CH-]CCCC1)C1CCCC[N-]1.[Au] (centres undefined),-98.8% (active)
17,O=P1(NCCCl)OCCCN1CCCl (centres undefined),112% (inactive)

row,Structure (SMILES),growth
1,O=C([O][Hg][c]1ccccc1)c1ccccc1,5.37% (active)
2,CC(CO)NC1CCCCC1 (centres undefined),104% (inactive)
3,C[C@@]12CC=C3c4nc(Nc5cccc(O)c5)sc4CC[C@]3(C)[C@H]1CC[C@]1(C)C(=O)CC[C@@H]21,64.8% (inactive)
4,COC(=O)[C@@H](C)C[C@H](Cc1ccccc1)NC(=O)c1csc([C@@H](C[C@H](C(C)C)N(C)C(=O)[C@@H](NC(=O)[C@H]2CCCCN2C)c2ccc(F)cc2)OC(C)=O)n1,-46.3% (active)
5,OCCCCCNC1CCCCC1,96.7% (inactive)
6,COc1cc(/C=C/[N+](=O)[O-])c([N+](=O)[O-])cc1OC,56.2% (inactive)
7,NC(CCl)CCl,99.4% (inactive)
8,O=[N+]([O-])CC(c1ccccc1Cl)c1c(-c2ccccc2)[nH]c2ccccc12 (centres undefined),28.4% (inactive)
9,C#Cc1ccc2c(c1)C(c1ccccc1)=NCC(=O)N2C,34.7% (inactive)
10,CN(C)C(=O)Oc1ccccc1,113% (inactive)
11,OCCNC(Cc1ccccc1)c1ccc2c(c1)OCO2 (centres undefined),101% (inactive)
12,Nc1ccc2c(c1)Cc1cc(Br)ccc1-2,104% (inactive)
13,C#Cc1ccc2c(c1)C(c1ccccc1F)=NCC(=O)N2C,29.9% (inactive)
14,O=C([O][Hg][CH2]C1OCCOC1[CH2][Hg][O]C(=O)c1ccccc1)c1ccccc1 (centres undefined),93.1% (inactive)
15,C[C@@H]1O[C@@H](O[C@H]2C[C@@H](O)[C@]3(CO)C4C(CC[C@]3(O)C2)[C@@]2(O)CC[C@H](C3=CC(=O)OC3)[C@@]2(C)C[C@H]4O)[C@H](O)[C@H](O)[C@H]1O (some centres undefined),-95.5% (active)
16,CC1=C(CN)C2=C(C)C3(CC3)[C@@](C)(O)C(=O)C2=C1,98.8% (inactive)
17,COC(C(=O)[C@@H](O)[C@@H](C)O)[C@@H]1Cc2cc3cc(O[C@H]4C[C@@H](O[C@H]5C[C@@H](O)[C@H](O)C(C)O5)[C@H](O)C(C)O4)c(C)c(O)c3c(O)c2C(=O)[C@H]1O[C@H]1C[C@@H](O[C@H]2C[C@@H](O[C@H]3C[C@@H](O)[C@@H](O)C(C)O3)[C@@H](O)C(C)O2)[C@H](O)C(C)O1 (some centres undefined),-49.2% (active)
